Screening data as filed in PubChem.
FBPA Giardia inh – blocks Giardia fructose-bisphosphate aldolase activity. purified Giardia FBPA. Potency, µM (titrated, usually from 59.6 µM), without a hit: at the top dose activity, negative = inhibition, usual class: inhibitors. hit rate 0.71% among 290,000; note: potency is the fitted concentration of half-maximal effect; nearly all actives have a fitted effect of over 55% in size
Target sequence (A8B2U2 whole entry, looked up): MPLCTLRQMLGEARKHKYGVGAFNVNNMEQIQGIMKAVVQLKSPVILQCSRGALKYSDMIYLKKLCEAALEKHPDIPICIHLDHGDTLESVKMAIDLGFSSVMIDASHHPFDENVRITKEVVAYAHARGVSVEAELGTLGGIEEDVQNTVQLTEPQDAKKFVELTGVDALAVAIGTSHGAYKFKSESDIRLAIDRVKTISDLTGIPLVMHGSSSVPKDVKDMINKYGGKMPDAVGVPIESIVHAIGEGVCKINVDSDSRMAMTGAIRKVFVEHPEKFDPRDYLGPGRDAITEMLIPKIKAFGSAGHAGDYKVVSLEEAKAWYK
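Giardia FBPA (40 nM reagent) was preincubated 10 min at RT with compound (up to 57.5 uM final), then substrate plus GAPDH/TPI/NAD/arsenate coupling system with diaphorase/resazurin was added; resorufin fluorescence (525/598 nm) was read after 20 min.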
Pf growth 96h – P. falciparum growth inhibition at 96 hours. P. falciparum luciferase reporter growth, 96 h. hit rate 6.9% among 320,000. Potency, µM (top dose mostly 28.7 µM), without a hit: at the highest dose activity change, negative = inhibition, actives largely listed as inhibitors; note: potency is the fitted concentration of half-maximal effect
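Cell-based qHTS: luciferase-tagged P. falciparum in erythrocytes (2% hematocrit, 0.05% parasitemia final) incubated with compounds for 96 hours, 37 C, 5% CO2; luciferase detection reagent then added and luminescence measured.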
HCMV inh – human cytomegalovirus inhibition | AID 1259415 | HFF cells, HCMV-luciferase reporter, 72 h; active compounds read low | activity change, negative = inhibition, % at 57.5 µM | hit rate 4.5% among 410,000; in the data active = activity change below about -60%; inconclusive = no clear call, values can overlap the other calls; inactive = above about -39%
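Steps: HFFs plated, 16 h 37C; compounds added; HCMV-luciferase added to MOI 1 PFU/cell; 72 h 37C; OneGlo reagent, 5 min room temperature; luminescence read, normalized to controls.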
Pf growth 48h – inhibits P. falciparum growth in the first generation, 48 h | P. falciparum luciferase growth in erythrocytes, 48 h | Potency, µM (titrated, usually from 28.7 µM), without a hit: at the highest dose activity change, negative = inhibition, most hits filed as inhibitors | hit rate 5.9% among 310,000 | AID 504832; note: potency is the fitted concentration of half-maximal effect
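Growth was read as firefly luciferase luminescence after a 48 h, 37 C, 5% CO2 exposure of compounds to reporter-bearing P. falciparum cultures (0.1% parasitemia, 2% hematocrit final) in Albumax-supplemented RPMI 1640.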
Sm TGR inh – inhibitors of Schistosoma mansoni thioredoxin glutathione reductase. Q962Y6. purified TGR, DTNB reduction, TNB absorbance 405 nm. Potency, µM (highest dose often 114 µM), for inactives: top-dose activity change, negative = inhibition, usual class: inhibitors. hit rate 3% among 360,000. AID 485364; note: potency is the fitted concentration of half-maximal effect; nearly all actives have a fitted effect of over 60% in size
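Kinetic colorimetric format: TGR-catalysed, NADPH-driven DTNB reduction monitored via TNB absorbance. Enzyme dispensed at 20 nM; compound exposure 15 min at room temperature before reaction start.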
Starred values were filed as active, the others as inactive; ? = inconclusive; . = not tested or not shown; [ ] = remark or other dose. Shown are actives, neighbours in structure and some others; about 14% of the full set was active somewhere. Unless noted, calls come from the whole dose curve; as a rule, active = well fitted curve in the direction sought with a large enough effect; inconclusive = small, poorly fitted or top-dose-only effect, or another doubt; inactive = no such curve, though single readings can be large; an effect the other way counts as inactive or inconclusive. % is set by controls: 0 for no effect and ±100 for the full control effect.

SMILES	FBPA Giardia inh	Pf growth 96h	HCMV inh	Pf growth 48h	Sm TGR inh
CCOC(=O)c1ccc(N2C(=O)CC(N3CCC(C#N)(c4ccccc4)CC3)C2=O)cc1 (stereo not given)	-2%	-5%	0	?	45µM*
CN1CC(C(=O)c2ccc([N+](=O)[O-])cc2)C(c2ccc(Cl)cc2)C1 (stereo not given)	-2%	?	-64*	?	?
C=CCN1c2ccccc2Sc2cnccc21	.	.	-68*	.	.
Cc1[nH]nc(N=CC2=C(O)CC(c3ccco3)CC2=O)c1-c1ccccc1 (stereo not given)	-9%	7.4µM*	2	?	?
COCCNC(=S)N/N=C(\C)c1ccccc1O	15%	?	-11	2.9µM*	-5%
COc1ccc(S(=O)(=O)N2CCN(CCCOc3ccc(F)cc3)CC2)cc1OC	-3%	4.7µM*	?	?	3%
CCN(CC)c1ccc(C(=O)N/N=C(\C)c2ccc(O)cc2)cc1	0%	10µM*	2	?	5%
O=C1C2C3CCC(CC3)C2C(=O)N1c1ccccc1 (stereo not given)	?	1%	-7	-18%	3%
Cc1ccc(C(=O)N2c3ccc(F)cc3CCC2C)o1 (stereo not given)	-5%	?	18	?	9%
O=C(c1ccc(CN2CCOCC2)cc1)N1CCC(Cc2ccccc2)CC1	0%	2.9µM*	-9	-22%	-14%
CCCNC(=O)c1ccccc1NC(=O)c1ccccc1N(C)S(C)(=O)=O	0%	9%	16	-1%	6%
CC(=O)N1CCOc2ccc(S(=O)(=O)N3CCC(C(=O)Nc4cc(C)ccc4C)CC3)cc21	3%	41%	-64*	?	-2%
CC(C)C[C@H](NC(=O)c1[nH]cnc1C(=O)N[C@H](C)c1ccccc1)C(=O)OCc1ccccc1	?	?	-8	?	-2%
COc1cc(/C=C/C(=O)OCC(=O)Nc2c(C)n(C)n(-c3ccccc3)c2=O)cc(OC)c1OC	.	10µM*	-34	?	-10%
Cc1ccc(-c2nnn(CC(=O)N(CC3CCCO3)C(C(=O)NCC3CCCO3)c3ccc(F)cc3)n2)o1 (stereo not given)	-2%	?	-22	-25%	0%
CC(C)C[C@H]1CN([C@@H](Cc2ccccc2)CN2CCC[C@H]2CN2C(=O)C(=O)NC[C@@H]2Cc2ccc(O)cc2)C(=O)C(=O)N1CC1CCCCC1	.	.	-20	.	.
COc1ccc(Cl)cc1NC(=O)NNC(=O)c1ccccn1	.	10µM*	-20	-23%	1%
CC(=O)C1=C(O)C(=O)N(CCc2c[nH]c3ccccc23)C1c1ccco1 (stereo not given)	-1%	?	-14	.	40µM*
Cc1ccc(Cn2ccn(Cc3ccc(C)cc3)c(=O)c2=O)cc1	.	.	10	.	7%
COc1cccc(/C=C2\SC(=S)N(CCC(=O)N3CCCCC3)C2=O)c1	-1%	?	?	-18%	4%
COc1ccc2ccccc2c1CN1CCN(C(=O)c2ccco2)CC1	5%	11%	13	6.6µM*	-20%
O=C1CC(c2ccco2)CC(O)=C1C=Nc1cc(Cl)cc(Cl)c1 (stereo not given)	-12%	.	23	5%	18µM*
Cc1ccc(CNC(=O)C2CCN(S(=O)(=O)c3ccc(F)cc3)CC2)cc1	.	.	7	.	6%
Cc1ccc(-c2c(C#N)c(N)nc3c2CCCC3)o1	12%	?	4	10µM*	25µM*
O=C(CSc1nnc(COc2ccc(Cl)cc2)n1Cc1ccco1)c1ccccc1F	4%	?	-3	-16%	-6%
SMILES	FBPA Giardia inh	Pf growth 96h	HCMV inh	Pf growth 48h	Sm TGR inh
COc1ccccc1NS(=O)(=O)c1cccc(NC(=O)Nc2cccc(Cl)c2)c1	0%	?	-95*	?	-4%
CO[C@H]1C=CO[C@@]2(C)Oc3c(C)c(O)c4c(O)c(c(C=NN5CCN(C6CCCC6)CC5)c(O)c4c3C2=O)NC(=O)C(C)=CC=C[C@H](C)[C@H](O)[C@@H](C)[C@@H](O)[C@@H](C)[C@H](OC(C)=O)[C@@H]1C	?	.	.	.	5%
CC1=C(C(=O)OCCCBr)C(c2ccc3c(c2)OCO3)NC(=O)N1 (stereo not given)	-10%	?	.	?	25µM*
CC1(C(=O)NS(=O)(=O)Cc2cccc(Cl)c2)CCN1C(=O)C1CCCCC1 (stereo not given)	.	.	-17	.	.
CCO[C@H]1OC(C(=O)NCc2ccccc2)=C[C@@H](c2ccc3c(c2)OCO3)[C@@H]1CCCO	12%	-2%	-68*	-9%	1%
CC1(C)Cc2cccc(Oc3cc(NN4CCCCC4)c([N+](=O)[O-])cc3[N+](=O)[O-])c2O1	-9%	1.5µM*	-18	?	2%
Cc1ccc2nc(CSc3nnc(-c4ccco4)n3-c3ccccc3)cc(=O)n2c1	.	.	-105*	.	.
O=C(Nc1cccc(C(=O)O)c1)/C(=C\c1ccc(F)cc1)NC(=O)c1ccco1	.	?	-30	161%	3%
CCC1=NN(C(=O)c2ccc(Br)cc2)C(O)(c2ccccc2)C1 (stereo not given)	16%	45%	?	58%	-6%
Cc1cc(NC(=O)C2CC(=O)N(c3cccc(Cl)c3)C2)no1 (stereo not given)	9%	0%	-17	6%	7%
CC1CCN(c2nc(-c3cccnc3)nc3scc(-c4ccccc4)c23)CC1	7%	?	35	-4%	5%
S=C(NCCSCc1ccc(Cl)c(Cl)c1)Nc1ccccc1	.	.	-22	.	.
CC(C)CCNC(=O)Cc1csc(-c2ccccc2)n1	1%	24%	67	2%	5%
CCOC(=O)c1cc(-c2ccc(F)cc2)n(CC(=O)NCc2cccnc2)c1C	4%	2.6µM*	-32	?	-8%
CN(C)CCN(C(=O)c1ccc(C(=O)c2ccccc2)cc1)c1nc2cc3c(cc2s1)OCCO3	-18%	3%	54	27%	3%
CCOc1ccc2c(c1)n([O-])c1c([n+]2=O)CCCC1	14µM*	0%[5.75 µM]	3	28%	5.6µM*
